Data: PubChem BioAssay (NCI)
This is part of a sample that, as a whole, favours compounds with a hit. Of some 83,000 tested, about 20% had one in any assay.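 Each cell line was grown in a 96-well plate and treated with one concentration of compound for 48 hours. Values below 10 were considered active.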 Values without a mark were called inactive. The source made the active and inactive calls.

system: HCC-2998 colon; test: NCI-60 one-dose screen, 48 h (100 = growth as untreated, 0 = no growth, -100 = all killed); conditions: 10 µM
Method: Growth inhibition of the HCC-2998 human tumor cell line is measured as a screen for anti-cancer activity. Cells are grown in 96 well plates and exposed to the test compound for 48 hours. Compounds are tested at a single concentration, which is 10^-5 M for most compounds. The reported endpoint is percent growth (GI% or GIPRCNT), where numbers from 0 - 100% represent growth inhibition, and numbers from -100% - 0 represent cell death. For example, a value of 40 represents 60% growth inhibition. A value of 0 means no net growth occurred over the course of the experiment. A value of -40 indicates 40% of cells at the beginning of the experiment died by the end of the experiment. A value of -100 means all cells are dead at the end of the experiment.
NCI-60 Human Tumor Cell Lines Screen was performed using the standard one-dose NCI protocol, which is described in more detail at https://dtp.cancer.gov/discovery_development/nci-60/default.htm.
Compounds with GIPRCNT values below 10 were considered active. Activity score was based on GIPRCNT using the following formula: […]
Score is 0 for GIPRCNT values of 100 or above, 50 for GIPRCNT values of 0, and 100 for GIPRCNT values of -100.

First: O=C1NC2C=CC=CC2/C1=C1/SC(=S)N(C2CC(=O)N(c3ccc(Br)cc3)C2=O)C1=O (stereo not given)
Second: CCOC(=O)C1=C(N)N(c2ccc(C)cc2)C2=C(C(=O)CC(C)(C)C2)C1c1ccccc1Br (stereo not given)
The growth of the first is higher: 99.3% for the first, 89.4% for the second.

Compared with `CC(C)(C)c1cc(/C=C2\S/C(=N/c3ncn[nH]3)NC2=O)cc(C(C)(C)C)c1O`, `Cc1ccc2c(c1)C(=O)/C(=C/c1c[nH]c3ccccc13)S2` is higher in growth: 14.5% for the first, 65.8% for the second.

Compared with `Fc1ccc(/C=C/c2nc3ccccc3n3c(-c4ccc(Cl)cc4)nnc23)cc1`, `O=[N+]([O-])c1cccc(-c2nnc3c(/C=C/c4ccccc4O)nc4ccccc4n23)c1` is lower in growth: 102% for the first, 53.8% for the second.

Going from `COc1ccc(-n2c(SCC(=O)NNS(=O)(=O)c3ccccc3)nc3ccc(Cl)cc3c2=O)cc1` to `COc1cccc(C(=O)CSc2nc(-c3ccc(OCc4ccccc4)c(OC)c3)c(C#N)c(=O)[nH]2)c1`, the growth falls from 118% to 111%.

Going from `O=C1NC(=S)S/C1=C\c1cn(-c2ccccc2)nc1-c1ccc([N+](=O)[O-])cc1` to `Cc1ccc2c(c1)C(=O)/C(=C/c1ccc([N+](=O)[O-])cc1)S2`, the growth rises from 22.4% to 103%.

Going from `O=C(CC(=O)Nc1ccc(Oc2ncnc3scc(Nc4n[nH]c(=S)s4)c23)cc1)Nc1ccc(Br)cc1` to `O=C(CC(=O)Nc1ccc(Oc2ncnc3scc(Nc4n[nH]c(=S)s4)c23)cc1)Nc1ccc(Cl)cc1`, the growth falls from 112% to 99.8%.

First: Cn1cc(/C=C(/SS/C(=C/c2cn(C)c3cccc(C(=O)O)c23)C(=O)O)C(=O)O)c2c(C(=O)O)cccc21
Second: COc1cccc(O)c1/C=C1\SCc2cc3c(OC)cccc3[o+]c21
The growth of the first is lower: 99.8% for the first, 114% for the second.

Compared with `COc1cc(C2CC(c3ccccc3)=Nc3c(N)nc(N)nc3N2)ccc1Oc1nc(NCCO)nc(N2CCOCC2)n1` (stereo not given), `COc1cc(C2CC(c3ccc(Oc4ccc(Cl)cc4)cc3)=NN2c2nc(-c3ccc(Cl)cc3)c(C#N)c(N3CCOCC3)n2)cc(OC)c1OC` (stereo not given) is lower in growth: 115% for the first, 100% for the second.

`COc1ccc(C2OC[C@@]3(C)C4CC[C@]5(C)C(CC=C6C7CC(C)(C)CC[C@]7(C(=O)O)CC[C@]65C)[C@@]4(C)C[C@@H](O)[C@@H]3O2)cc1` (stereo not given in full) and `CC1(C)CC(=O)C2=C(C1)N(Cc1ccc(C(=O)O)cc1)C1=C(C(=O)CC(C)(C)C1)C2c1ccc(Cl)cc1` are the same in growth: 101% for the first, 101% for the second.

Compared with `Cc1ccc(COc2ccc(NC(=O)Nc3ccc(Cl)c(C(F)(F)F)c3)cc2)cc1`, `O=C(Nc1ccc(Oc2ncnc3scc(Nc4n[nH]c(=S)s4)c23)cc1)C1(C(=O)Nc2cccc(C(F)(F)F)c2)CC1` is higher in growth: 83.7% for the first, 107% for the second.

Going from `COc1ccc(Cn2cc(C#N)c(N)c2C(C)=O)c(OC)c1` to `COc1ccccc1-n1cc(C#N)c(N)c1C(=O)c1ccc(Cl)cc1Cl`, the growth falls from 106% to 58.5%.

Going from `Cc1ccc(-c2nc(C#N)c(S(=O)(=O)N3CCN(S(C)(=O)=O)CC3)o2)cc1` to `O=C1S/C(=C\c2ccc([N+](=O)[O-])cc2)C(=O)N1CCN1CCCCC1`, the growth rises from 92.9% to 104%.

Compared with `Cn1cc(-c2nnc(N)nc2-c2c[nH]c3ccc(F)cc23)c2cc(Br)cnc21`, `Cc1ccc2sc3c(c2c1)Oc1nc[nH]c(=O)c1C3c1cccc(F)c1` (stereo not given) is higher in growth: 72.8% for the first, 118% for the second.

Compared with `COc1ccc(Cc2nn(CC(=O)N/N=C/c3ccc([N+](=O)[O-])cc3)c(=O)c3c(C)noc23)cc1`, `C#CCOc1cc(N(CC)CC)ccc1C(C(=O)NC(C)(C)C)N(C(=O)C1CCc2cc(F)ccc2O1)c1ccc(F)cc1F` (stereo not given) is lower in growth: 105% for the first, 78.1% for the second.

`O=C(c1ccc(F)cc1)C(c1c[nH]c2ccccc12)c1c[nH]c2ccccc12` gave a growth of 82.9%.

With `O=C(c1ccccc1)c1ccc2nc(-c3ccccc3Br)[nH]c2c1` the growth was -96.3% (active).
For `C#C[C@]1(O)CC[C@H]2[C@@H]3CC=C4c5sc(Nc6cc(C)cc(C)n6)nc5CC[C@]4(C)[C@H]3CC[C@@]21C`, the growth was 1.37% (active).
In the case of `CCOc1ccc(/C=N/NC(=O)Cn2nc(Cc3ccc(OC)cc3)c3onc(C)c3c2=O)cc1`, the growth is reported as -11.5% (active).
With `Cn1cc(-c2cc3nc(-c4c[nH]c5ccccc45)cc(N)n3n2)c2cc(Cl)ccc21` the growth was -84.1% (active).
`CCn1c(SCC(=O)Nc2ccc(-c3nc4ccccc4[nH]3)cc2)nc2ccccc2c1=O` was tested, and the growth was -31.6% (active).
`O=C(CSc1nc2ccccc2c(=O)n1-c1ccc(Cl)cc1)Nc1ccc(-c2nc3ccccc3[nH]2)cc1` was tested, and the growth was 4.31% (active).
`O=C(c1ccc(Cl)cc1)C(c1c[nH]c2ccccc12)c1c[nH]c2ccccc12` was tested, and the growth was -89.6% (active).
In the case of `O=C(Nc1ccc(OCc2ccc(Cl)cc2)cc1)Nc1ccc(Cl)c(C(F)(F)F)c1`, the growth is reported as 3.51% (active).
With `Cn1cc(-c2cc(N)n3nc(-c4cn(C)c5ccccc45)cc3n2)c2cc(F)ccc21` the growth was -80.5% (active).
With `Cn1cc(-c2nc(N)nnc2-c2c[nH]c3ccccc23)c2cc(Br)cnc21` the growth was -35% (active).
For `COc1ccc(C(=O)COc2ccc(NC(=O)Nc3ccc(Cl)c(C(F)(F)F)c3)cc2)cc1`, the growth was 1.03% (active).
